Experimental data published in PubChem BioAssay (NCI).
About 79,000 compounds went through this panel and 15% of them were active in at least one assay; those are over-represented in the sample as a whole. Unmarked numbers belong to inactive results. Activity calls are given as the source filed them. Cut-off read from the data, not from the text of the source: active = growth inhibition above about 70%; inactive = the rest.

Assays:
[1] = NCI Yeast Anticancer Drug Screen. Data for the rad50 strain (AID 155);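 note: 0% = growth of vehicle-only cultures of the same strain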; details: S. cerevisiae rad50 strain growth inhibition, hits give high values
Outline: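 Growth of the mutant yeast was measured after compound exposure and referenced to vehicle-treated cultures.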

[2] = NCI Yeast Anticancer Drug Screen. Data for the mec2-1 strain (AID 157); details: S. cerevisiae mec2-1 strain, hits give high values
Outline: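 Each compound was tested on mec2-1 yeast, a strain altered in DNA damage repair or cell cycle control. Growth inhibition is reported relative to vehicle.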

[3] = NCI Yeast Anticancer Drug Screen. Data for the sgs1 mgt1 strain (AID 161);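 note: 0% = growth of cultures given vehicle only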; details: S. cerevisiae sgs1 mgt1 strain, hits give high values
Outline: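 Test agents were incubated with a DNA-repair-mutant yeast strain. Growth was then read and compared against vehicle-treated controls.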

[4] = NCI Yeast Anticancer Drug Screen. Data for the cln2 rad14 strain (AID 165);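 note: 0% = growth equal to vehicle treated cultures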; details: S. cerevisiae cln2 rad14 strain, hits give high values
Outline: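 Test compounds were added to cln2 rad14 yeast cultures; inhibition of growth was then determined by comparison with vehicle treatment.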

[5] = NCI Yeast Anticancer Drug Screen. Data for the bub3 strain (AID 167); details: S. cerevisiae bub3 mutant strain, hits give high values
Outline: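 Whole-cell yeast assay. The mutant strain was incubated with compounds, and growth inhibition was determined by comparison with vehicle-treated cells.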

[6] = NCI Yeast Anticancer Drug Screen. Data for the mlh1 rad18 strain (AID 175); details: S. cerevisiae mlh1 rad18 strain growth inhibition, hits give high values
Outline: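 Inhibition values reflect reduced growth of mutant yeast versus vehicle-treated controls following compound exposure; the mutations affect DNA damage repair.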

[7] = at 5.0 µM (retest, dose inferred, filed as 0.5)
[8] = at 50.0 µM (retest, dose inferred, filed as 5.0)

Row | SMILES | growth inhibition [1, 7] | growth inhibition [1, 8] | growth inhibition ([1]; at 50.0 µM) | growth inhibition [2, 7] | growth inhibition [2, 8] | growth inhibition ([2]; at 50.0 µM) | growth inhibition [3, 7] | growth inhibition [3, 8] | growth inhibition ([3]; at 50.0 µM) | growth inhibition [4, 7] | growth inhibition [4, 8] | growth inhibition ([4]; at 50.0 µM) | growth inhibition [5, 7] | growth inhibition [5, 8] | growth inhibition ([5]; at 50.0 µM) | growth inhibition [6, 7] | growth inhibition [6, 8] | growth inhibition ([6]; at 50.0 µM)
1 | O=C(O)C1C2CC3CC(C2)CC1C3 (configuration not stated) | 2% | 42% | 20% | 8% | 47% | 5.85% | 7% | 60% | -4.9% | 3% | 21% | -67.8% | 16% | 86% (active) | 75.5% (active) | 0% | 82% (active) | 9.35%
2 | CCCCCCCOc1ccc(C=O)cc1OC | 0% | 41% | 7.3% | -1% | 35% | 44% | 3% | 45% | 38.6% | -2% | 26% | 36.9% | -1% | 38% | 50% | 1% | 46% | 33.8%
3 | O=c1[nH]c(C(F)(F)F)c(F)c(=O)[nH]1 | 0% | -2% | 69.3% | 3% | 1% | 93.5% (active) | 2% | 27% | 86.7% (active) | 3% | 5% | 94.1% (active) | -2% | -5% | 63.1% | -2% | -3% | 95% (active)
4 | CCCC/C=C1\CCC(CN2CCOCC2)C1=O (configuration not stated) | 56% | 100% (active) | 90.5% (active) | 39% | 100% (active) | 92.8% (active) | 43% | 100% (active) | 91.4% (active) | 44% | 98% (active) | 90.8% (active) | 69% | 100% (active) | 91.2% (active) | 61% | 98% (active) | 90.7% (active)
5 | Cc1c2ccncc2cc2c1sc1ccncc12 | 97% (active) | 97% (active) | 91.2% (active) | 95% (active) | 97% (active) | 93% (active) | 94% (active) | 99% (active) | 91.2% (active) | 87% (active) | 98% (active) | 90.5% (active) | 96% (active) | 98% (active) | 89.5% (active) | 96% (active) | 97% (active) | 89.3% (active)
6 | CC(C)C(C)(C(=O)O)C(C)C | 0% | 1% | 13.8% | 3% | 2% | 2.1% | 2% | 3% | 5.6% | -3% | 4% | 67% | -1% | 0% | -5.5% | 1% | 0% | 2.75%
7 | COc1ccc2c(c1)c1c(C)c3cnccc3c(C)c1n2CCCN | 9% | 44% | 74% (active) | 28% | -17% | 27.9% | 2% | 13% | 29.3% | 10% | -9% | -24.1% | 13% | -10% | 46.1% |  |  | 
8 | COC1(OC)C2(Cl)C(Cl)=C(Cl)C1(Cl)C1C2C2CC1(C(=O)O)c1ccccc12 (configuration not stated) | 29% | 29% | 92% (active) | 23% | 23% | 93.4% (active) | 17% | 17% | 93% (active) | 26% | 26% | 91.5% (active) | 26% | 26% | 90.8% (active) | 41% | 41% | 90.5% (active)
9 | Cc1ccc(N2C(=O)C(C)SC2=S)cc1Cl (configuration not stated) | 2% | -4% | 86.2% (active) | -1% | -1% | 51.9% | 1% | -25% | 94.7% (active) | -2% | -2% | 13.7% | -4% | 1% | 48% | -5% | 1% | 93.5% (active)
10 | CCCCCCCCCCCCCCCCOS(=O)(=O)O | 24% | 99% (active) | 98% (active) | 13% | 100% (active) | 98.5% (active) | 49% | 100% (active) | 98.8% (active) | 5% | 99% (active) | 97.7% (active) | 20% | 100% (active) | 98.8% (active) | 42% | 100% (active) | 99% (active)
